Screens deposited in PubChem by several laboratories.
Y pestis TopoI: Y. pestis Topo-I inhibition via cleavage products. Y. pestis Topo-I cleavage product accumulation, plate reader. activity, % at 10 µM. actives 0.064% (n = 360,000). AID 504884; in the data active = activity above about 50%, passing the limit was not always enough
CCHFV vOTU inh: blocks the CCHF virus ovarian tumor domain protease; actives 0.55% (n = 370,000); inhibition, % at 11.5 µM; CCHFV vOTU protease, Pep-AMC fluorescence; in the data active = inhibition above about 30%; note: 0% = vehicle wells with enzyme and 100% = no enzyme wells
PrPC TRFRET: inhibitors of human cell surface prion protein PrPC | P04156 | TR-FRET read-out | inhibition, % at 13.8 µM | actives 0.43% (n = 370,000); in the data active = inhibition above about 24%; note: 0% = median of the test wells and 100% = reference compound wells
BJeLR lethal: kills HRASV12-expressing BJeLR cells; BJeLR (HRASV12) viability, CellTiter-Glo ATP luminescence, 48 h; inhibition, % (test concentration not listed); actives 0.17% (n = 300,000); in the data active = inhibition above about 50%
PrP 5UTR inh: inhibition of PrP 5' UTR reporter expression. cell-based PrP 5' UTR mRNA reporter, plate reader. actives 0.35% (n = 340,000). inhibition, % (concentration not given with the values). AID 488862; in the data active = inhibition above about 52%; note: 0 = median of the neutral control wells
PfHsp40 yeast: rescue of PfHsp40-mediated yeast toxicity; S. cerevisiae expressing PfHsp40, growth rescue, ATP luminescence; growth rescue, % at 12.5 µM; actives 0.68% (n = 340,000); AID 504582; in the data active = growth rescue above about 28%, passing the limit was not always enough;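 note: yeast W303a lacking pdr1 and pdr3 grown in galactose medium; growth measured after three days at 30 °C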
PrPC TRFRET cf: confirmation of inhibitors of cell surface human prion protein. inhibition, % at 13.8 µM. actives 65% (n = 1,500). shares compounds with PrPC TRFRET. cell surface PrPC level, TR-FRET; in the data active = inhibition above about 25%
LD9 tox: kills or reduces viability of LD9 cells in PrPc counter-screen; inhibition, % at 13.8 µM; AID 743201; LD9 cells cytotoxicity, luminescence viability; actives 29% (n = 1,500); shares compounds with PrPC TRFRET; in the data active = inhibition above about 9.5%
An asterisk follows results filed as active; . = no result given. Sampled rows, rich in hits. Any-hit rate of the full collection: about 2%.

SMILES	Y pestis TopoI	CCHFV vOTU inh	PrPC TRFRET	BJeLR lethal	PrP 5UTR inh	PfHsp40 yeast	PrPC TRFRET cf	LD9 tox
O=C(NC(Nc1nc2ccc([N+](=O)[O-])cc2s1)(C(F)(F)F)C(F)(F)F)c1ccccc1Cl	-13	24	67*	60*	50	0	66*	63*
Cn1c(=O)c2cc(NC(=O)CCc3ccc4c(c3)OCO4)ccc2n1Cc1ccc(F)cc1	35	-37	31*	.	.	.	19	6
CC(C)Oc1cccc(-c2csc(N3CCC(C(N)=O)CC3)n2)c1	.	.	-4	.	.	.	.	.
COc1ccc(-c2csc(NC(CO)c3nc4ccccc4n3Cc3ccc(C)cc3)n2)cc1 (stereo not given)	12	9	4	-5	-12	-1	.	.
COC(=O)[C@]12C[C@H](CC(=O)NCc3ccc(C)o3)C(=O)N(Cc3ccc(Cl)cc3Cl)C1=C[C@H](C(C)C)O[C@@H]2C1CC1	.	17	12	.	.	.	.	.
Cc1cc(NC(=O)CSc2nc(-c3cccs3)nc3ccccc23)no1	10	0	44*	.	-5	0	102*	-2
O=C(NCC1CCN(C(=O)C(=O)c2cc3ccccc3o2)CC1)c1ccc2c(c1)OCC2	.	9	3	.	.	.	.	.
C#CCNC(=O)C[C@H]1C[C@@]2(C(=O)OC)C(=C[C@H](C(C)C)O[C@@H]2C2CC2)N(CCC2=CCCCC2)C1=O	.	9	1	.	.	.	.	.
COc1cccc(N2CC(O)=C(c3nc4ccccc4s3)C2=N)c1	1	6	92*	6	-43	-1	88*	8
N#CNC(=Nc1cccc(F)c1)SCc1ccccc1	2	29	31*	-4	-16	-1	14	4
Cc1cc(NC(=O)c2sc(Nc3ccc(F)cc3)nc2N)no1	-15	7	26*	-6	-18	2	26*	13*
COc1ccc(Br)cc1CNC(=O)c1ccc2c(c1)N(C)CCS2	1	-31	37*	-6	-18	2	51*	-1
CCCc1nc(SCC(=O)Nc2cc(C)on2)c2ccccc2n1	12	14	123*	3	-22	1	120*	-10
Cc1ccc(NC(=S)NNC(=O)CSc2nc3sc4c(c3c(=O)n2-c2ccccc2)CCCC4)cc1	.	22	6	.	.	.	.	.
CCOc1ccc(CCNC(=O)c2ccc3[nH]ccc3c2)cc1OCC	.	.	4	.	.	.	.	.
COC(=O)[C@]12C[C@H](CC(=O)NCc3cccs3)C(=O)N(CCC3=CCCCC3)C1=C[C@H](C1CCCC1)O[C@@H]2C	.	-2	2	.	.	.	.	.
O=C(C1CCC1)N1CCc2cc(S(=O)(=O)N3CCN(c4ccccc4F)CC3)ccc21	.	1	-8	.	.	.	.	.
CCc1noc2c1/C(=N\O)CC(c1ccccc1)C2 (stereo not given)	-1	0	10	2	-6	-2	.	.
CC(C)c1nc(SCC(=O)N2CC(=O)Nc3ccccc32)c2ccccc2n1	0	4	80*	0	-5	0	104*	0
C[C@H]1[C@@H](OC(=O)NCc2ccccc2Cl)CC[C@@]23CCCN2C(=O)CCC[C@@H]13	.	.	-6	.	.	.	.	.
Cc1cc2ccccc2n1CCNC(=O)c1cccs1	-9	-6	33*	-17	-8	0	25*	-5
Cc1onc(-c2c(F)cccc2Cl)c1C(=O)Nc1nnc(C(F)(F)F)s1	2	21	62*	8	-12	-2	81*	5
O=C(C(=O)N1CCC(CNS(=O)(=O)c2ccc(F)c(F)c2)CC1)c1cc2ccccc2o1	.	7	-3	.	.	.	.	.
CC(C)CC(NC(=O)c1ccc(Cl)cc1)C(=O)OCC(=O)c1ccc2c(c1)NC(=O)CO2 (stereo not given)	3	6	40*	17	2	0	53*	84*
CC(C)(C)c1ccc(NC(=O)COc2ccc(-n3ccnc3)cc2)cc1	30	5	28*	14	16	1	21	12*
SMILES	Y pestis TopoI	CCHFV vOTU inh	PrPC TRFRET	BJeLR lethal	PrP 5UTR inh	PfHsp40 yeast	PrPC TRFRET cf	LD9 tox
CCS(=O)(=O)N1Cc2ccccc2CC1C(=O)NCC12CC3CC(CC(C3)C1)C2 (stereo not given)	12	1	1	10	-30	2	.	.
C=CCNC(=O)CN(C(=O)Cc1cccc(OC(F)(F)F)c1)c1cccc(Br)c1	.	14	6	.	.	.	.	.
O=c1c2ccccc2sn1-c1ccc(Cl)cc1	-8	5	0	.	.	.	.	.
CCOC(=O)c1c(CSC(=N)N)n(C)c2cc(Br)c(OC(C)=O)cc12	-2	12	9	-1	-37	-2	.	.
O=S(=O)(C/C(=C/CO)S(=O)(=O)c1ccccc1)c1ccccc1	9	10	86*	26	-40	-1	92*	3
COc1cc(C2Nc3ccccc3C(=O)N2c2ccccc2)c(Br)cc1OCC(=O)O (stereo not given)	2	-32	26*	1	-12	-1	18	-3
COc1ccc(OC)c(CC(=O)Nc2ccc3c(c2)c(=O)n(C)n3Cc2cccc(C(F)(F)F)c2)c1	38	-35	82*	.	.	.	29*	4
COc1ccc(S(=O)(=O)Nc2ccc(C)cc2)cc1N(C)S(=O)(=O)c1ccc(Cl)cc1	16	20	25*	-10	-29	2	16	3
Cc1ccc(NC(=O)CSc2ncnc3ccccc23)cc1S(=O)(=O)N1CCCCCC1	40	12	67*	5	-44	2	77*	6
COc1ccc(OC2C(=O)N(Cc3ccc(F)cc3)C2c2cc(OC)c(OC)c(OC)c2)cc1 (stereo not given)	-3	-5	-7	-2	-28	1	.	.
CC(C)C[C@H]1COc2cc(N3CCSCC3)ccc2S(=O)(=O)N1C	.	-28	-1	.	.	.	.	.
COc1ccc(Nc2nc(N3CCCC3)c3ccccc3n2)cc1	-5	4	24*	11	-8	1	31*	24*
CCCCCCCCN1C(=O)[C@H](CC(=O)N2CCOCC2)C[C@@]2(C(=O)OCC)CCCC=C12	.	22	2	.	.	.	.	.
N#Cc1ccc(Cn2nnc(-c3ccc(N4CCOCC4)cc3)n2)cc1	.	-9	-9	.	.	.	.	.
O=C(NCc1ccc(OC(F)(F)F)cc1)C1CC(c2ccccc2[N+](=O)[O-])=NO1 (stereo not given)	-2	27	-2	-4	-22	2	.	.
Cc1cc(NC(=O)CSc2nc(CCC3CCCC3)nc3ccccc23)no1	3	8	43*	-4	-20	0	56*	-11
CCOC(=O)c1sc(NC(=S)NC(=O)C2CCCC2)cc1C	-4	-10	26*	0	-3	-1	56*	-6
c1ccc(Cc2nnc(Sc3ccccc3)c3ccccc23)cc1	19	-6	53*	-3	-70	0	71*	-14
CC1(C)Cc2c(C#N)c(N)n(-c3ccccc3)c(=S)c2CO1	2	10	-12	-1	-2	-1	.	.
COc1ccccc1N1CCN(C(=O)c2ccc3c(c2)nc(C)n3-c2cc(OC)c(OC)c(OC)c2)CC1	.	-1	-9	.	.	.	.	.
